Measured values: the antibiotic and cytotoxicity screens of Wong et al. (2023)
Screen size: about 39,000 compounds; about 3,300 (8.5%) were called active. The full list was thinned out, with actives kept by preference.

What follows are compounds tested on HepG2 (assay: cytotoxicity call (relative viability < 0.9)). Conditions: 10 µM.
With CN(C)Cc1nc(=O)c2ccccc2[nH]1 the cytotoxicity call was “inactive”. For O=C1CCC(=O)N1c1nccs1, the cytotoxicity call was “active”. C[C@@H]1CCCCO[C@H](CN(C)Cc2ccc(C(F)(F)F)cc2)[C@H](C)CN([C@@H](C)CO)C(=O)c2cc(NC(=O)CCC(F)(F)F)ccc2O1 was tested, and the cytotoxicity call was “active”. With Cc1ccc(S(=O)(=O)N(C)C[C@H]2Oc3ccc(NC(=O)C4CC4)cc3C(=O)N([C@@H](C)CO)C[C@H]2C)cc1 the cytotoxicity call was “inactive”. With C[C@H]1CN([C@@H](C)CO)C(=O)Cc2cc(NC(=O)C3CCCCC3)ccc2O[C@H]1CN(C)C(=O)Nc1cccc2ccccc12 the cytotoxicity call was “inactive”. With COc1ccc(S(=O)(=O)N(C)C[C@H]2Oc3c(NC(=O)Nc4cccc5ccccc45)cccc3C(=O)N([C@H](C)CO)C[C@@H]2C)cc1 the cytotoxicity call was “active”. With Cc1[nH]c2ccccc2c1C(=O)CSc1ccc(Cl)cc1 the cytotoxicity call was “inactive”. C[C@H](CO)N1C[C@H](C)[C@H](CN(C)S(=O)(=O)c2ccc(Cl)cc2)OCCCC[C@H](C)Oc2ccc(NC(=O)Cc3ccccc3)cc2C1=O was tested, and the cytotoxicity call was “inactive”. With CN1C(=O)c2cc(NS(=O)(=O)c3cccc(F)c3)ccc2OC[C@H]2O[C@@H](CC(=O)NCCN3CCCCC3)CC[C@H]21 the cytotoxicity call was “inactive”. COc1ccc([Si](C)(C)[C@H]2[C@H](CC(=O)N3CCC[C@H]3CO)O[C@@]3(C(=O)N(Cc4cccc(N5C(=O)COc6ccccc65)c4)c4ccccc43)[C@@H]2C)cc1 was tested, and the cytotoxicity call was “inactive”. In the case of CCS(=O)(=O)Nc1ccc2c(c1)C(=O)N(C)[C@@H]1CC[C@@H](CC(=O)NCc3ccccc3F)O[C@H]1CO2, the cytotoxicity call is reported as “inactive”. With CC(C)NC(=O)N(C)C[C@@H]1Oc2ccc(NC(=O)Nc3ccc4c(c3)OCO4)cc2C(=O)N([C@H](C)CO)C[C@@H]1C the cytotoxicity call was “inactive”. In the case of Nc1nc(S)c2nc[nH]c2n1, the cytotoxicity call is reported as “active”. COc1ccc(NC(=O)Nc2ccc3c(c2)CC(=O)N([C@H](C)CO)C[C@H](C)[C@@H](CN(C)CC2CCCCC2)O3)cc1 was tested, and the cytotoxicity call was “inactive”. With COc1ccc(CNC(=O)C[C@H]2C[C@@H]3c4cc(NS(=O)(=O)c5ccc(F)cc5)ccc4O[C@@H]3[C@@H](CO)O2)cc1 the cytotoxicity call was “inactive”. With CCC1C(=O)OCC1Cc1cncn1C.O=[N+]([O-])O (stereo not given) the cytotoxicity call was “inactive”. O=C1O[C@@H](c2ccccc2)[C@@H](c2ccccc2)N2[C@@H](c3ccc(O)cc3)[C@]3(C(=O)Nc4ccc(C#CC5=CCCCC5)cc43)[C@@H](C(=O)O)[C@H]12 was tested, and the cytotoxicity call was “inactive”. With C[C@H](CO)N1C[C@H](C)[C@H](CN(C)C(=O)Nc2ccc(C(F)(F)F)cc2)Oc2ccc(NC(=O)Nc3ccc(F)cc3)cc2CC1=O the cytotoxicity call was “inactive”. For Cc1ccc(S(=O)(=O)N(C)C[C@@H]2Oc3ccc(NS(=O)(=O)c4c(C)noc4C)cc3C(=O)N([C@H](C)CO)C[C@@H]2C)cc1, the cytotoxicity call was “inactive”. In the case of Cc1ccc(N2C(=O)c3ccccc3[C@](C)(C(=O)NCCN3CCOCC3)[C@@H]2c2ccc(CO)cc2)nc1, the cytotoxicity call is reported as “inactive”.
